# Laboratory results: the supplement of paper PMC6555819
# Assays:
# Assay in all cases: PBM binding z-score (relative to random genomic background probes); higher = stronger binding; sequences stand for … in GC…GCGATTGACAGCGTAGAATGAAGG
# [1] = system: PPARg:RXRa DBDmut IVT, anti-RXR (DBD mutation: RXRa K156A/R161A, NR concentration 270 nM, RXRa partner concentration 90 nM)
# Outline: (§1)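 Binding buffer was PBS pH 7.4 with 2% milk, 0.02% Triton X-100, 1 mM DTT, 0.2 mg/mL BSA and 0.4 mg/ml salmon testes DNA. In it, ligand-free nuclear receptor dimers were incubated 1 h on custom Agilent 4×180K protein-binding microarrays carrying double-stranded probes. Antibodies against each partner (one per run) detected binding, and z-scores were calculated against random background probes after regression normalization of scanned fluorescence.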
# [2] = system: PPARg:RXRa IVT, anti-PPARg (NR concentration 270 nM, RXRa partner concentration 90 nM)
# Outline: as §1
# [3] = system: PPARg DBDmut:RXRa IVT, anti-PPARg (DBD mutation: PPARg1 K132A/R137A, NR concentration 270 nM, RXRa partner concentration 90 nM)
# Outline: as §1
# [4] = system: PPARg DBDmut IVT, anti-PPARg (DBD mutation: PPARg1 K132A/R137A, NR concentration 270 nM)
# Outline: as §1
# [5] = system: PPARg homodimer (NR concentration 180 nM)
# Outline: as §1
# [6] = system: PXR:RXRa (NR concentration 270 nM, RXRa partner concentration 90 nM)
# Outline: as §1
# [7] = system: PXR homodimer (NR concentration 270 nM)
# Outline: as §1
# [8] = system: RARa:RXR (NR concentration 270 nM, RXRa partner concentration 90 nM)
# Outline: as §1
# [9] = system: RARa homodimer (NR concentration 270 nM)
# Outline: as §1
# [10] = system: RARb:RXRa (NR concentration 270 nM, RXRa partner concentration 90 nM)
# Outline: as §1
Sequence,PBM binding z-score [1],PBM binding z-score [2],PBM binding z-score [3],PBM binding z-score [4],PBM binding z-score [5],PBM binding z-score [6],PBM binding z-score [7],PBM binding z-score [8],PBM binding z-score [9],PBM binding z-score [10]
ATACCAAGCTGATCGTGAGGTCGTTGATACTAAC,-0.185,0.0581,0.404,0.536,0.45,1.49,1.06,1.26,0.317,0.454
CTACCAAGGTAAACAAGGTCGTTGATTACTATTC,1.19,0.986,-0.194,0.206,0.169,2.25,1.6,1.75,0.382,0.851
CCTTACGGTTCACGAGGTTATAGCACGACGAGCG,0.19,0.535,0.19,0.414,1.45,3.2,1.29,3.8,1.36,1.99
GCTAGTAGTTGAAAGGGCAACCGAATGATTCTCG,0.195,1.26,-0.638,-0.335,1.55,0.658,-0.0187,1.47,-1.01,1.88
CCTACTGGGCCCCGAAAGGTCATTGATTCAGTGA,0.503,2.11,-1.53,-0.961,2.6,4.66,1.26,5.15,1.3,3.6
CTACCAAGGTGAACAAGGTCGTTGATTACTATTC,2.26,2.58,0.576,0.29,0.831,2.96,1.95,2.45,0.346,2.16
ATATGTAGGTTAAGGGTCATTTAGGTTGGTTCGC,7.27,7.94,3.6,3.31,3.63,5.37,2.03,5.61,2.42,3.61
ATATGTAGGTTAGCAGGGGTCATTCAGACTAGGC,6.72,6.32,3.05,2.47,4.78,6.38,2.6,6.55,2.44,3.5
CGTTCAAGGTCAGAGAGGTCAGTGAATGCCGAGT,3.67,4.41,1.75,1.56,5.16,6.25,12.2,5.57,2.45,5.45
CCTTACTGGTCACGAGGTTATAGCACGACGAGCG,1.37,2.01,1.13,0.311,1.78,1.55,0.447,2.19,1.15,2.46
AGTGAAAGTTCACTAGGTAACGTAAGATTCAGCT,2.6,4.86,1.41,0.57,2.04,3.61,2,3.07,0.607,4.44
CCTAGTGGGTCAAGGTCACACACGCTATAGGTAC,6.82,8.11,2.26,1.37,4.57,4.75,1.48,5.41,2.82,4.87
ACTATTAGTTGACTTTGGGCAACCGATACGACGC,-0.00927,0.141,1.83,1.67,0.55,0.0456,0.199,0.481,0.975,0.454
CGAACTAGGTCACGAAAGGTCAAAGTCGAATGAC,8.45,8.7,0.767,1.32,5.63,7.14,3.35,7.72,2.82,5.68
TTACCAAGGAGAAGGTCGTTGATCCCTCTGTAGA,-0.339,-0.0762,-0.116,0.61,0.455,1.03,-0.292,1.34,-0.134,0.537
CGAACTAGGGCATGAGTTGATAGCAAATGCCGAT,7.01,6.1,1.05,0.0296,-0.00514,-0.191,-0.257,0.155,-0.133,1.12
GCTATTGGTTGAAAGGGCAACCGAATGATTCTCG,0.217,0.624,0.114,-0.668,0.512,0.73,0.0657,1.48,0.176,1.87
CTCGAAAGGTCGGTTGAGGAGAGTATACGGATAA,-0.459,0.102,1.01,-0.0822,0.421,1.09,0.356,2.15,-0.00538,2.87
CCTGCTGGGCCAAAGGTCATTGATTCCAATGCTC,1.56,4.42,-0.0348,0.037,3.9,5.43,1.15,6.18,0.602,4.63
ATCGAAAGGTGGTGAGGTGAGTATACAGAAAGGC,-0.246,0.807,0.968,1.51,0.911,0.257,0.574,0.614,0.646,0.849
AGAACGAGGGCACGCTGGGTTGATAGCAGAGTAG,3.63,3.69,1.12,0.143,0.498,1.25,0.183,1.17,0.372,2.41
CGTCCAAGGTCAATACTAGGTCAGTGAAAGCATT,3.77,5,0.518,0.663,3.8,4.37,1.76,5.42,0.743,5.22
CCTACCGGGCCACGAAAGGTCATTGATTCAGTGA,0.938,2.28,-0.376,-1.2,2.6,5.44,2.13,5.36,0.144,4.07
